PubChem BioAssay AID1159580 (chemical genetic matrix, 2015)
Hit rate of the full screen: of about 5,500 compounds, about 2,000 (36%) were called active. Not shown: some 18% with an inconclusive outcome. Rule as the data show it: active = normalized growth mostly below about 0.91 (no sharp cut-off); inconclusive = no clear call, values can overlap the other calls; inactive = mostly above about 0.92. The list shows a part of the results.

Experiment: chemical genetic growth profiling, strain panel (AID 1159580);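 also: tested at 20 µM; growth read once vehicle control cultures reached saturation at 30 °C; 1 = growth at the plate median or of vehicle wells; lower values mean less growth of the strain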
Details: S. cerevisiae deletion strains, growth OD

Measured: normalized growth

COc1cc(N2C(=O)C=CC2=O)cc(OC)c1OC
active: locus YDL214C, strain PRR2, hits give low values 0.159 | locus YDR477W, strain SNF1, hits give low values 0.176 | locus YER123W, strain YCK3, hits give low values 0.289 | locus YER133W, strain GLC7, hits give low values 0.226 | locus YFR019W, strain FAB1, hits give low values 0.378 | locus YGR040W, strain KSS1, hits give low values 0.191 | locus YGR052W, strain FMP48, hits give low values 0.156 | locus YHR030C, strain SLT2, hits give low values 0.385 | locus YHR082C, strain KSP1, hits give low values 0.147 | locus YJL095W, strain BCK1, hits give low values 0.302 | locus YJL128C, strain PBS2, hits give low values 0.553 | locus YJR066W, strain TOR1, hits give low values 0.133 | locus YKL203C, strain TOR2, hits give low values 0.357 | locus YLR113W, strain HOG1, hits give low values 0.156 | locus YNL183C, strain NPR1, hits give low values 0.143 | locus YOR119C, strain RIO1, hits give low values 0.311 | locus YPL256C, strain CLN2, hits give low values 0.129
inactive: locus YAR019C, strain CDC15, hits give low values 0.924 | locus YBL105C, strain PKC1, hits give low values 0.958 | locus YBR135W, strain CKS1, hits give low values 0.95 | locus YBR136W, strain MEC1, hits give low values 0.935 | locus YBR160W, strain CDC28, hits give low values 0.958 | locus YDL017W, strain CDC7, hits give low values 0.975 | locus YDL028C, strain MPS1, hits give low values 0.958 | locus YDL108W, strain KIN28, hits give low values 0.952 | locus YDL132W, strain cdc53, hits give low values 0.94 | locus YDR052C, strain DBF4, hits give low values 0.959 | locus YDR054C, strain cdc34, hits give low values 0.947 | locus YDR226W, strain ADK1, hits give low values 0.928 | locus YFL009W, strain cdc4, hits give low values 0.968 | locus YFL029C, strain CAK1, hits give low values 0.915 | locus YFR003C, strain YPI1, hits give low values 0.989 | locus YFR028C, strain CDC14, hits give low values 0.928 | locus YGR092W, strain DBF2, hits give low values 0.967 | locus YHR079C, strain IRE1, hits give low values 0.955 | locus YIL147C, strain SLN1, hits give low values 0.982 | locus YJR016C, strain ILV3, hits give low values 0.973 | locus YKL048C, strain ELM1, hits give low values 0.947 | locus YKL193C, strain SDS22, hits give low values 0.939 | locus YMR001C, strain CDC5, hits give low values 0.928 | locus YMR205C, strain PFK2 (second series), hits give low values 0.941 | locus YMR277W, strain FCP1, hits give low values 0.926 | locus YNL006W, strain LST8, hits give low values 1 | locus YNL020C, strain ARK1, hits give low values 0.96 | locus YNL161W, strain CBK1, hits give low values 0.961 | locus YNL207W, strain RIO2, hits give low values 0.968 | locus YNL222W, strain SSU72, hits give low values 0.943 | locus YNL307C, strain MCK1 (second series), hits give low values 0.67 | locus YOL078W, strain AVO1, hits give low values 0.93 | locus YOR061W, strain CKA2, hits give low values 0.942 | locus YOR231W, strain MKK1, hits give low values 0.92 | locus YOR329C, strain SCD5, hits give low values 0.991 | locus YPL209C, strain IPL1, hits give low values 0.964 | locus YPR025C, strain CCL1, hits give low values 0.95 | locus YPR106W, strain ISR1, hits give low values 0.924 | strain NNK1, hits give low values 0.977 | strain TSCII, hits give low values 0.933
